In the supplement of paper PMC12494721:
Structures can show the parent of a compound that is named as a salt. Values without a mark were called inactive.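 The calls were made as follows: for the amine columns active = adjusted P below 0.05 in both replicates with a change the same way and a mean fold change under 0.8 or over 1.25; inactive = the rest.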

tested on: Klebsiella aerogenes DSM 30053; experiment: fold change of Histamine concentration vs plate DMSO controls (fold change (ratio)); higher = more amine produced, active = hit call of the paper (significant change in both replicates, either direction); settings: incubation time: 27 h, anaerobic, 37 °C
Method in brief: (§1)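 Amine values are fold changes relative to DMSO-only wells on the same plate. They derive from 27 h, 37 °C anaerobic mGAM cultures of four gut bacterial strains in 80 µL wells, dosed at 20 µM final, or 50 µM final for sweeteners. Extraction of the whole culture, LC–triple-quadrupole MS in dynamic MRM mode, external calibration curves and within-batch drift correction were used, with 2 biological replicates averaged.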

SMILES	fold change of Histamine concentration
CC[C@@H]([C@H](C)O)n1ncn(-c2ccc(N3CCN(c4ccc(OC[C@@H]5CO[C@@](Cn6cncn6)(c6ccc(F)cc6F)C5)cc4)CC3)cc2)c1=O [Posaconazole hydrate] (20 µM)	1.11
COCC1=C(C(=O)OC(C)OC(=O)OC(C)C)N2C(=O)[C@@H](NC(=O)/C(=N\OC)c3csc(N)n3)[C@H]2SC1 (some centres undefined) [Cefpodoxime proxetil] (20 µM)	1.06
O=c1n(CCCN2CCN(c3cccc(Cl)c3)CC2)nc2ccccn12 [Trazodone hydrochloride] (20 µM)	1.03
CC1=C(C(=O)O)N2C(=O)[C@@H](NC(=O)[C@H](N)c3ccccc3)[C@H]2SC1 [Cephalexin monohydrate] (20 µM)	1.03
CCCSc1nc(N[C@@H]2C[C@H]2c2ccc(F)c(F)c2)c2nnn([C@@H]3C[C@H](OCCO)[C@@H](O)[C@H]3O)c2n1 [Ticagrelor] (20 µM)	0.977
Cc1cc(NS(=O)(=O)c2ccc(N)cc2)nc(C)n1 [Sulfisomidine] (20 µM)	1.02
CN1CCN(C(c2ccccc2)c2ccc(Cl)cc2)CC1 (centres undefined) [Chlorcyclizine hydrochloride] (20 µM)	1.09
OC[C@H](O)C(O)[C@@H](O)CO [L-Arabinitol] (50 µM)	1
CC(C)COC(=O)OCN1C(=O)CN(CCN2CC(=O)N(COC(=O)OCC(C)C)C(=O)C2)CC1=O [Sobuzoxane] (20 µM)	1
CCCNC(=O)NS(=O)(=O)c1ccc(Cl)cc1 [Chlorpropamide] (20 µM)	1.17

tested on: Clostridium sporogenes DSM 1664; experiment: fold change of Tryptamine concentration vs plate DMSO controls (fold change (ratio)); higher = more amine produced, active = hit call of the paper (significant change in both replicates, either direction); settings: incubation time: 27 h, anaerobic, 37 °C
Method in brief: as §1

SMILES	fold change of Tryptamine concentration
Nc1nc(CC(=O)Nc2ccc(CCNC[C@H](O)c3ccccc3)cc2)cs1 [Mirabegron] (20 µM)	1.02
CS(=O)(=O)OCCCCOS(C)(=O)=O [Busulfan] (20 µM)	1.04
CCN(CC)CCOC(=O)C(Cc1cccc2ccccc12)CC1CCCO1 (centres undefined) [Nafronyl oxalate] (20 µM)	0.969
C[C@H]1O[C@@H](O[C@H]2[C@@H](O)C[C@H](O[C@H]3[C@@H](O)C[C@H](O[C@H]4CC[C@@]5(C)[C@H](CC[C@@H]6[C@@H]5C[C@@H](O)[C@]5(C)[C@@H](C7=CC(=O)OC7)CC[C@]65O)C4)O[C@@H]3C)O[C@@H]2C)C[C@H](O)[C@@H]1O [Digoxin] (20 µM)	1
COc1cc(N)c(Cl)cc1C(=O)NC1CCN(CCCOc2ccc(F)cc2)CC1OC (centres undefined) [Cisapride] (20 µM)	0.972
O=C(O[C@@H]1C[C@@H]2C[C@H]3C[C@H](C1)N2CC3=O)c1c[nH]c2ccccc12 [Dolasetron mesilate] (20 µM)	1
Cc1oncc1C(=O)Nc1ccc(C(F)(F)F)cc1 [Leflunomide] (20 µM)	0.995
CC(C)Cn1cnc2c(N)nc3ccccc3c21 [Imiquimod] (20 µM)	0.888
Clc1ccc2c(c1)C(N1CCNCC1)=Nc1ccccc1O2 [Amoxapine] (20 µM)	0.943
CCCCCN(C)CCC(O)(P(=O)(O)O)P(=O)(O)O [Ibandronate sodium] (20 µM)	1.05
CN1CCc2c(c3ccccc3n2Cc2ccccc2)C1 [Mebhydroline 1,5-naphtalenedisulfonate] (20 µM)	1.05
C=C1/C(=C\C=C2/CCC[C@]3(C)[C@@H]([C@H](C)/C=C/[C@@H](O)C4CC4)CC[C@@H]23)C[C@@H](O)C[C@@H]1O [Calcipotriene] (20 µM)	0.952
Cc1nc(=O)c2cc(CN(C)c3ccc(C(=O)N[C@@H](CCC(=O)O)C(=O)O)s3)ccc2[nH]1 [Raltitrexed] (20 µM)	1.17
Cc1cn[nH]c1 [Fomepizole] (20 µM)	1.03
CC[C@@H]1C(=O)OC[C@@H]1Cc1cncn1C [Pilocarpine nitrate] (20 µM)	0.955
C=C(CC)C(=O)c1ccc(OCC(=O)O)c(Cl)c1Cl [Ethacrynic acid] (20 µM)	1.01
Cc1cccc(C)c1OCC(=O)N[C@@H](Cc1ccccc1)[C@@H](O)C[C@H](Cc1ccccc1)NC(=O)[C@H](C(C)C)N1CCCNC1=O [Lopinavir] (20 µM)	0.892
OCCN1C[C@H](O)[C@@H](O)[C@H](O)[C@H]1CO [Miglitol] (20 µM)	1
CCOc1ccccc1OCC1CNCCO1 (centres undefined) [Viloxazine hydrochloride] (20 µM)	1.03
CC[C@@]1(O)C(=O)OCc2c1cc1n(c2=O)Cc2cc3c(CN(C)C)c(O)ccc3nc2-1 [Topotecan] (20 µM)	0.992

SMILES	fold change of Tryptamine concentration
CC(C)N1CCN(c2ccc(OCC3COC(Cn4cncn4)(c4ccc(Cl)cc4Cl)O3)cc2)CC1 (centres undefined) [Terconazole] (20 µM)	0.976
CN1CCN(c2c(F)cc3c(=O)c(C(=O)O)cn4c3c2OCN4C)CC1 [Marbofloxacin] (20 µM)	0.0554 (active)
O=C(O)c1cc(=O)[nH]c(=O)[nH]1 [Orotic acid] (20 µM)	1.01
c1ccc2c(c1)Cc1ccccc1-2 [Fluorene] (20 µM)	0.97
Oc1c(Br)cc(Br)c2cccnc12 [Broxyquinoline] (20 µM)	0.919
CCC[C@@H]1C[C@@H](C(=O)N[C@@H]([C@H]2O[C@H](SC)[C@H](O)[C@@H](O)[C@H]2O)[C@H](C)Cl)N(C)C1 [Clindamycin hydrochloride] (20 µM)	0.0905 (active)
COC(=O)Nc1nc2cc(Sc3ccccc3)ccc2[nH]1 [Fenbendazole] (20 µM)	0.986
CN(c1nccc(=O)[nH]1)C1CCN(c2nc3ccccc3n2Cc2ccc(F)cc2)CC1 [Mizolastine] (20 µM)	0.967
CC[N+](C)(C)c1cccc(O)c1 [Edrophonium chloride] (20 µM)	0.998
CC[C@@H]([C@H](C)O)n1ncn(-c2ccc(N3CCN(c4ccc(OC[C@@H]5CO[C@@](Cn6cncn6)(c6ccc(F)cc6F)C5)cc4)CC3)cc2)c1=O [Posaconazole hydrate] (20 µM)	0.993
COCC1=C(C(=O)OC(C)OC(=O)OC(C)C)N2C(=O)[C@@H](NC(=O)/C(=N\OC)c3csc(N)n3)[C@H]2SC1 (some centres undefined) [Cefpodoxime proxetil] (20 µM)	0.946
O=c1n(CCCN2CCN(c3cccc(Cl)c3)CC2)nc2ccccn12 [Trazodone hydrochloride] (20 µM)	0.988
CC1=C(C(=O)O)N2C(=O)[C@@H](NC(=O)[C@H](N)c3ccccc3)[C@H]2SC1 [Cephalexin monohydrate] (20 µM)	1.17
CCCSc1nc(N[C@@H]2C[C@H]2c2ccc(F)c(F)c2)c2nnn([C@@H]3C[C@H](OCCO)[C@@H](O)[C@H]3O)c2n1 [Ticagrelor] (20 µM)	0.88
Cc1cc(NS(=O)(=O)c2ccc(N)cc2)nc(C)n1 [Sulfisomidine] (20 µM)	1.08
CN1CCN(C(c2ccccc2)c2ccc(Cl)cc2)CC1 (centres undefined) [Chlorcyclizine hydrochloride] (20 µM)	0.979
OC[C@H](O)C(O)[C@@H](O)CO [L-Arabinitol] (50 µM)	0.956
CC(C)COC(=O)OCN1C(=O)CN(CCN2CC(=O)N(COC(=O)OCC(C)C)C(=O)C2)CC1=O [Sobuzoxane] (20 µM)	1.03
CCCNC(=O)NS(=O)(=O)c1ccc(Cl)cc1 [Chlorpropamide] (20 µM)	0.956
